TROY NFkB inh: blocks TROY-dependent signaling in reporter cells. Q293 LMP1-TROYcd NF-kB luciferase reporter, 4 h. AID 1347056. inhibition, % at 10 µM. 360,000 tested, 0.98% active;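 active = compounds whose plate-normalised and pattern-corrected inhibition of the luciferase reporter signal at the single screening dose is 50% or more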
EWS-Fli inh: inhibitors of EWS/Fli oncoprotein transcriptional activity; A673 NR0B1-luciferase reporter, viability-normalised; AID 651661; inhibition, % at 12.6 µM; 350,000 tested, 0.67% active;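 active = mean inhibition of at least 50% after viability correction, with every replicate also passing that limit; inconclusive = mean reaches 50% but only one of two replicates passes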;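 also: firefly luciferase signal divided by Alamar Blue viability fluorescence both relative to DMSO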
LMP1 NFkB inh: Epstein-Barr LMP1 NF-kappaB reporter inhibition; 350,000 tested, 0.69% active; AID 504558; inhibition, % at 12.5 µM; LMP1-induced NF-kappaB luciferase reporter cells, luminescence; in the data active = inhibition above about 41%; inconclusive = no clear call, values can overlap the other calls;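 also: 0% = neutral control wells and 100% = reference inhibitor control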
LGR2 inh: Drosophila LGR2 receptor signaling inhibition | HEK293 LGR2, CRE-luciferase, bursicon-stimulated, 4 h | inhibition, % at 9.99 µM | 380,000 tested, 0.35% active | AID 720647;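 active = drop in luminescence signal, shown as inhibition above about 50% in the replicate tests, limit read from the data, passing the limit was not always enough; inconclusive = probably only some replicates passing the limit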;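 also: agonist challenge used bursicon conditioned medium at about half maximal strength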
TWEAK-Fn14 inh: TWEAK-Fn14 signaling inhibition; TWEAK-stimulated Fn14 reporter cells, luciferase luminescence, 8 h; inhibition, % at 10 µM; 360,000 tested, 2% active; AID 1159606; in the data active = inhibition above about 50%
The depositor's hits bear a star; ? = inconclusive; . = not tested or not shown. An excerpt weighted towards active compounds, which were near 2.5% of everything screened.

SMILES	TROY NFkB inh	EWS-Fli inh	LMP1 NFkB inh	LGR2 inh	TWEAK-Fn14 inh
COc1cccc(CNc2ncnc3ccc(-c4c(C)noc4C)cc23)c1	30.2	49.2	?	-8.4	79.5*
CCOC(=O)N1CCN(c2ncnc3c2[nH]c2ccc(F)cc23)CC1	41.5	.	38.3	.	38.4
Cc1cc(C)c(C#N)c(Sc2nc(C)c([N+](=O)[O-])c(C)c2C#N)n1	49.4	8.9	.	?	82.0*
COC(=O)C(=C/C(C)=C/c1cccnc1)C(=O)OC	42.1	2.4	14.9	27.9	64.5*
CC(CC(=O)Nc1ccc2c(c1)c(=O)n(C)n2-c1ccccc1)c1ccccc1 (stereo not given)	26.6	56.4*	.	10.7	14.1
Cc1nc(C)c(C(=O)Nc2nc3c(C)cccc3s2)o1	35.3	.	-3.4	-5.5	70.2*
CCCN1C[C@H](C)[C@@H](OC)CN(C)C(=O)c2cc(NC(=O)NC3CCCC3)ccc2OC[C@@H]1C	.	.	.	8.0	.
Cc1ccc(OCC(=O)Nc2ccc3c(c2)OCCO3)cc1C	44.1	21.7	10.2	-44.4	53.5*
CN(C)CC(=O)Nc1ccc2c(c1)[C@@H]1C[C@H](CC(=O)NCc3ccccc3)O[C@@H](CO)[C@@H]1O2	.	4.2	.	-0.7	.
O=C(CSc1nc(O)cc(=O)n1-c1ccccc1)Nc1nc2ccccc2s1	63.5*	-4.0	-11.9	-17.6	41.1
CCC(=O)Nc1cccc(-c2ccc(N3CCC(C)CC3)nn2)c1	21.9	.	19.0	?	60.0*
C[C@H]1CN([C@@H](C)CO)S(=O)(=O)c2ccc(C3=CCCCC3)cc2O[C@H]1CN(C)Cc1ccccn1	.	15.7	.	13.8	.
Cc1cc(C)c(NC(=O)C2CC(=O)N(c3ccc4c(c3)OCCO4)C2)c(C)c1 (stereo not given)	13.3	.	8.3	.	42.0
CC1(C(=O)Nc2ccc3c(c2)OCCO3)CCN1C(=O)C1(c2ccc(Cl)cc2)CC1 (stereo not given)	25.9	-7.0	.	-0.4	59.0*
COC(=O)C(=O)C1CCc2c(Cl)cc(OC)c(OC)c2C1=O (stereo not given)	3.0	-70.3	86.8*	.	8.2
COc1ccc(NC(=S)NNc2ccc(C(=O)O)cc2)cc1	18.9	0.7	-10.5	13.2	58.3*
Cc1cccc(C)c1OCC(=O)NNC(=O)c1ccoc1C	.	.	1.1	.	51.2*
O=c1[nH]c2ccccc2nc1/C=C(\O)C1CC1	6.0	.	-1.2	-8.2	-29.1
C[C@@H]1CN([C@H](C)CO)C(=O)c2cc(NC(=O)Nc3ccc4c(c3)OCO4)ccc2O[C@H]1CN(C)C(=O)Nc1ccc(F)cc1	.	-2.9	.	-25.0	.
Cc1cccc(NC(=O)C2CCN(S(=O)(=O)c3cccc4nsnc34)CC2)n1	-2.6	.	0.5	.	-0.3
COc1cccc(C(=O)NCCC2=CCCCC2)c1	-3.2	.	25.4	.	51.0*
CN1c2ccc(-c3ccc(C#N)cc3)cc2[C@@H]2[C@@H](CCN2S(=O)(=O)c2cccc(F)c2)[C@H]1CO	.	9.4	.	12.8	.
COc1cccc(NC(=O)N2C[C@@H](O)COC[C@H]3O[C@H](CC(=O)NC4CCCC4)CC[C@@H]32)c1	.	-2.9	.	13.4	.
O=C(C[C@H]1C=C[C@H](NC(=O)C2CCC2)[C@@H](CO)O1)NCC1CC1	.	-0.2	.	14.3	.
CC(=O)c1ccc(S(=O)(=O)Nc2cccc(-c3ccc4nncn4n3)c2)cc1	2.3	.	58.2*	-2.1	5.0
SMILES	TROY NFkB inh	EWS-Fli inh	LMP1 NFkB inh	LGR2 inh	TWEAK-Fn14 inh
C[C@H](CO)N1C[C@H](C)[C@@H](CN(C)C)Oc2cc(-c3ccc(F)cc3)ccc2S1(=O)=O	.	4.1	.	-7.0	.
C[C@H]1CN([C@@H](C)CO)C(=O)c2cccc(NC(=O)C3CC3)c2O[C@@H]1CN(C)Cc1ccc(Oc2ccccc2)cc1	.	16.2	.	8.1	.
Cc1nnc(SC(=O)N2c3ccccc3Sc3ccccc32)s1	48.8	.	?	.	90.1*
CCC(=O)Nc1ccc2c(c1)C(=O)N(C)C[C@H](OC)[C@H](C)CN(C(=O)C1CC1)[C@@H](C)CO2	.	-3.6	.	16.5	.
CSc1ccc(COC(=O)c2cc([N+](=O)[O-])ccc2N2CCOCC2)cc1	13.2	55.2*	9.8	-32.6	16.8
C=CCNC(=S)N/N=C/c1cccc([N+](=O)[O-])c1	-18.9	2.3	0.6	-1.3	-1.6

Screening results deposited in PubChem BioAssay by several laboratories.
